Assay [1] can be described thus: qHTS of pediatric cancer cell lines to identify multiple opportunities for drug repurposing: Confirmatory screen for SJ-GBM2 cells (AID 1347116). Note: nearly all actives have a fitted effect of over 60% in size. Put shortly: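 Viability measured as metabolically active cells via CellTiter-Glo luminescence following 48 hours of compound exposure, 11-point dilutions in confirmatory testing. 500-1,000 cells/well plated 5 hours before dosing; controls were DMSO and 2.3 µM bortezomib.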

A short description of assay [2]: qHTS of pediatric cancer cell lines to identify multiple opportunities for drug repurposing: Confirmatory screen for BT-37 cells (AID 1347117). Note: nearly all actives have a fitted effect of over 55% in size. The conditions noted are these: BT-37 pediatric cancer cells, viability; activity change, negative = cytotoxic: at 45.9 µM (top of the series). Put shortly:
(§1)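 Cells (500-1,000/well) rested 5 h, then received compounds for 48 h; metabolically active cells were measured by CellTiter-Glo luminescence. Final concentrations spanned up to 46 µM (MIPE, 11-point) or 0.59 nM-46 µM (NPC, 8-point) in primary screens, 11-point in follow-ups.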

The nature of assay [3]: qHTS of pediatric cancer cell lines to identify multiple opportunities for drug repurposing: Confirmatory screen for TC32 cells (AID 1347118).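 Note: cells exposed to compound for 48 h before the read; nearly all actives have a fitted effect of over 65% in size.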 Put shortly: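 Luminescent ATP read-out (CellTiter-Glo) of metabolically active TC32 cells after 48 h exposure. Concentration-response curves came from 11-point (MIPE, 0.78 nM–46 µM) or 8-point (NPC, 0.59 nM–46 µM) primary titrations; follow-up used 11 points.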

Assay [4] in a line: qHTS of pediatric cancer cell lines to identify multiple opportunities for drug repurposing: Confirmatory screen for MG 63 (6-TG R) cells (AID 1347119). Note: nearly all actives have a fitted effect of over 55% in size. Put shortly:
as §1

Assay [5] can be described thus: qHTS of pediatric cancer cell lines to identify multiple opportunities for drug repurposing: Confirmatory screen for U-2 OS cells (AID 1347122). Note: nearly all actives have a fitted effect of over 65% in size. Put shortly: as §1
Assay [6] is described as follows: qHTS of pediatric cancer cell lines to identify multiple opportunities for drug repurposing: Confirmatory screen for Rh41 cells (AID 1347123).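 Note: 48 h compound exposure; nearly all actives have a fitted effect of over 60% in size.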 In outline: as §1
Assay [7] is described as follows: qHTS of pediatric cancer cell lines to identify multiple opportunities for drug repurposing: Confirmatory screen for RD cells (AID 1347124).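 Note: cells exposed to compound for 48 h before viability readout; nearly all actives have a fitted effect of over 65% in size.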 Put shortly:
as §1

Assay [8] in a line: qHTS of pediatric cancer cell lines to identify multiple opportunities for drug repurposing: Confirmatory screen for NB-EBc1 cells (AID 1347115).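 Note: cells exposed to compound for 48 h before the viability read; nearly all actives have a fitted effect of over 45% in size.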 In outline:
as §1

Assay [9] is described as follows: qHTS of pediatric cancer cell lines to identify multiple opportunities for drug repurposing: Confirmatory screen for control Hh wild type fibroblast cells (AID 1347121). Note: nearly all actives have a fitted effect of over 70% in size. Put shortly: as §1

Records with an inconclusive call do not appear. Calls of active or inactive are those of the source. Calls come from the whole dose curve; as a rule, active = well fitted curve in the direction sought with a large enough effect; inconclusive = small, poorly fitted or top-dose-only effect, or another doubt; inactive = no such curve, though single readings can be large; an effect the other way counts as inactive or inconclusive.

In PubChem BioAssay (NCATS) one finds Potency data, which are given here for 18 molecules.
Potency is the fitted concentration of half-maximal effect.

For `C=CCNC1=C2C[C@@H](C)C[C@H](OC)[C@@H](O)[C@@H](C)C=C(C)[C@H](OC(N)=O)[C@@H](OC)C=CC=C(C)C(=O)NC(=CC1=O)C2=O`, the Potency in assay [1] was 0.165 µM (active); in assay [2], 0.0928 µM (active); in [3], 0.522 µM (active); in [4], 2.61 µM (active); in assay [5] it was 0.414 µM (active); in assay [6], 0.737 µM (active). The Potency in [7] is 0.131 µM (active).

`C[C@@H](Oc1ccc2[nH]nc(C=Cc3cnn(CCO)c3)c2c1)c1c(Cl)cncc1Cl`: the Potency in [8] is 13.1 µM (active); in [1], 18.5 µM (active); in [2], 18.5 µM (active); in assay [3] it was 2.33 µM (active); in assay [4], 0.737 µM (active); in assay [9] it was 13.1 µM (active). The Potency in [5] is 2.08 µM (active); in [6], 0.104 µM (active); in assay [7], 5.22 µM (active).

For the molecule `Oc1ccc(-c2ccc(-c3cc(Nc4cccc(CNC5CC5)c4)n[nH]3)cc2)c(O)c1`, the Potency is 14.7 µM (active) in assay [1]; 6.57 µM (active) in assay [2]; 2.33 µM (active) in assay [3]; 5.22 µM (active) in assay [5]; 3.69 µM (active) in [6]; 5.22 µM (active) in assay [7]. Moreover, the Potency entry in assay [4] and in [9] was “inactive” throughout.

Regarding `COC(=O)C=CC(=O)OC`, the Potency is 20.8 µM (active) in assay [8]; 3.29 µM (active) in assay [2]; 3.29 µM (active) in assay [3]; 13.1 µM (active) in assay [4]; 23.3 µM (active) in assay [6]. The Potency result in assay [1] and in assay [9] was “inactive” in each case.

As to `CO[C@@H]1[C@@H](O)[C@H](O)[C@@H](n2c3c(Cl)cccc3c3c4c(c5c6cccc(Cl)c6[nH]c5c32)C(=O)NC4=O)O[C@@H]1CO`, the Potency in assay [8] was 1.47 µM (active); in assay [1], 5.22 µM (active); in assay [2], 0.827 µM (active); in [3], 0.737 µM (active); in [4], 1.31 µM (active); in assay [5], 4.14 µM (active). In assay [6], the Potency was 5.85 µM (active). In addition, the Potency result in assay [9] was “inactive”.

Take `CC(C)N1[N]C(=C2C=c3cc(O)ccc3=N2)c2c(N)ncnc21`: the Potency in assay [1] is 4.14 µM (active); in assay [2], 1.31 µM (active); in assay [3] it was 1.17 µM (active); in assay [4], 0.414 µM (active); in [5], 2.33 µM (active); in assay [6], 0.522 µM (active). For the same molecule, the Potency in assay [7] is 11.7 µM (active).

Turning to `Cc1nc(NC(=O)N2CCC[C@@H]2C(N)=O)sc1-c1ccnc(C(C)(C)C(F)(F)F)c1`, the Potency in assay [8] was 16.5 µM (active); in assay [3] it was 5.22 µM (active); in assay [4] it was 6.57 µM (active); in assay [5], 14.7 µM (active). The Potency result in assay [9] was “inactive”.

Consider `CNC(=O)c1ccc(Nc2cc(Nc3ccccc3S(=O)(=O)C(C)C)c3cc[nH]c3n2)nc1`, for which the Potency was 10.4 µM (active) in assay [1]; 6.57 µM (active) in [2]; 1.85 µM (active) in assay [3]; 1.04 µM (active) in assay [4]; 13.1 µM (active) in [9]; 9.27 µM (active) in [7].

In the case of `CS(=O)(=O)N1CCc2c(-c3cnc(N)nc3)nc(N3CCOCC3)nc21`, the Potency is 7.37 µM (active) in assay [1]; 5.85 µM (active) in assay [2]; 1.85 µM (active) in assay [3]; 0.585 µM (active) in assay [4]; 1.85 µM (active) in assay [5]; 1.85 µM (active) in [6]. For the same molecule, the Potency in [7] is 1.31 µM (active).

Regarding `COC(=O)[C@@H]1[C@H]2C[C@@H]3c4[nH]c5ccccc5c4CCN3C[C@@H]2CC[C@@H]1O`, the Potency result in [8], in assay [1], in assay [2], in assay [3], in [4] and in assay [5] was “inactive” throughout. Further, the Potency entry in assay [6] and in assay [7] was “inactive” throughout.

As to `CCS(=O)(=O)Nc1ccc2[nH]c(O)c(C(=Nc3ccc(CN4CCCCC4)cc3)c3ccccc3)c2c1`, the Potency in [8] was 4.65 µM (active); in assay [1], 14.7 µM (active); in assay [2], 16.5 µM (active); in assay [3], 0.0414 µM (active); in assay [4], 0.329 µM (active); in [5] it was 0.522 µM (active). Besides, the Potency in assay [7] is 0.737 µM (active).

In the case of `CN(CC(=O)N(Cc1ccc(C2CCCCC2)cc1)c1ccc(C(=O)O)c(O)c1)S(=O)(=O)c1c(F)c(F)c(F)c(F)c1F`, the Potency result in [8], in assay [1] and in [9] was “inactive” each time. The Potency was 26.1 µM (active) in [2], 26.1 µM (active) in [3] and 20.8 µM (active) in assay [4].

Regarding `COc1ccc2c(c1OC)C(=O)OC2[C@H]1c2c(cc3c(c2OC)OCO3)CCN1C` (stereo partly drawn), the Potency entry in assay [8], in [1], in assay [2], in assay [9], in assay [5] and in [7] was “inactive” in each case. The Potency in assay [3] was 2.93 µM (active).

As for `C=Cc1c(C)c2cc3nc(cc4[nH]c(cc5nc(cc1[nH]2)C(C)=C5CCC(=O)O)c(CCC(=O)OC)c4C)[C@@]1(C)C3=CC=C(C(=O)OC)[C@H]1C(=O)OC`, the Potency result in assay [8], in assay [1], in assay [9] and in assay [5] was “inactive” each time.

For the molecule `Cn1cnc(=N)c2[nH]cnc21`, the Potency result in assay [8], in [2], in assay [3], in [4] and in [9] was “inactive” in each case.

Consider `Cc1ncc(-c2ccnc(Nc3ccc(S(C)(=O)=O)cc3)n2)n1C(C)C`, for which the Potency in assay [1] is 2.61 µM (active); in assay [2] it was 3.29 µM (active); in assay [3], 4.65 µM (active); in assay [5] it was 3.29 µM (active); in assay [6] it was 2.93 µM (active); in [7], 5.22 µM (active). Further, the Potency entry in assay [4] and in assay [9] was “inactive” in each case.

Take `CC(=O)O[C@H]1C[C@@H]2CC[C@H]3[C@H]4C[C@H]([N+]5(C)CCCCC5)[C@@H](OC(C)=O)[C@@]4(C)CC[C@@H]3[C@@]2(C)C[C@H]1N1CCCCC1`: the Potency in [1] is 14.7 µM (active); in [2], 3.29 µM (active); in assay [3], 2.33 µM (active); in assay [6], 7.37 µM (active). The Potency result in assay [4], in assay [5] and in [7] was “inactive” in each case.

Turning to `CNC(=O)Nc1ccc(-c2nc(N3CC4CCC(C3)O4)c3cnn(C4CCC5(CC4)OCCO5)c3n2)cc1`, the Potency in assay [1] is 1.04 µM (active); in [2] it was 0.104 µM (active); in assay [3], 0.369 µM (active); in assay [4], 0.0329 µM (active); in assay [5], 0.522 µM (active); in assay [6], 0.131 µM (active). Also, the Potency in assay [7] was 0.522 µM (active).
